Experiment [1] has as its system DLD1. Kind of experiment: cell viability (CellTiter-Glo) relative to plate median (fraction of plate median); higher = more viable cells. The settings on record: 5 µM; treatment time 24 h; reporter: 7TFP. In a few lines:
(§1)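 Library compounds were added at a final concentration of 5 µM for 24 h to colorectal cancer cells stably transduced with a lentiviral TCF/Wnt firefly luciferase reporter. Reported values are firefly luciferase or CellTiterGlo luminescence, normalised per well to the plate median. Each value averages two independent replicates.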
On the technique in general: ATP-based viability assays read luminescence as a measure of living cells.

The subject of experiment [2] is HCT116. The experiment is described as above. The settings on record: 5 µM; treatment time 24 h; reporter: TCF4/Wnt. The method in brief: as §1
Experiment [3] has as its system SW480. The description is as above. The settings on record: 5 µM; treatment time 24 h; reporter: 7TFP. In a few lines: as §1
Experiment [4] concerns DLD1. As to the kind of experiment: TCF/Wnt firefly luciferase reporter signal relative to plate median (fraction of plate median); higher = higher Wnt reporter signal. Conditions: 5 µM; treatment time 24 h; reporter: 7TFP. The method in brief: as §1
(In general: In a reporter assay the amount or activity of a reporter protein is the signal.)

Experiment [5] concerns SW480. The experiment is described as above. Conditions: 5 µM; treatment time 24 h; reporter: 7TFP. The method in brief: as §1

Structures are written as SMILES. ± gives the standard deviation of the averaged measurements.

`CC(=O)O[C@H]1C[C@@H](OC(C)=O)C(C)(C)[C@@H]2C[C@@H](OC(C)=O)[C@@]3(C)C4=CC(=O)O[C@@H](c5ccoc5)[C@]4(C)CC[C@@H]3[C@@]12C`: the results for the cell viability in experiment [1], in experiment [2] and in experiment [3] were 1.01 ± 0.018, 1.15 ± 0.092 and 1.05 ± 0.057, respectively. The “TCF/Wnt firefly luciferase reporter signal” value in experiment [4] amounted to 0.976 ± 0.011; in experiment [5], 0.997 ± 0.033.
Taken in the same sequence, the figures for `CCCCOc1cc(C(=O)NCCN(CC)CC)c2ccccc2n1` were 0.973 ± 0.011, 0.926 ± 0.1, 0.984, 0.831 ± 0.05 and 0.964 ± 0.045.
Consider `O=C(O)[C@H](O)[C@@](O)(Cc1ccc(O)cc1)C(=O)O`, for which the cell viability in experiment [1] is 0.954 ± 0.08; in experiment [2], 0.962 ± 0.082; in experiment [3], 0.955 ± 0.021. Moreover, the “TCF/Wnt firefly luciferase reporter signal” value in experiment [4] came to 1.005 ± 0.0071; in experiment [5], 0.923 ± 0.11.
For the compound `CN1CCN(CC/C=C2/c3ccccc3Sc3ccc(S(=O)(=O)N(C)C)cc32)CC1`, the cell viability in experiment [1] was 1.07 ± 0.078; in experiment [2] it was 1.16 ± 0.042; in experiment [3], 1.07 ± 0.064. Further, the “TCF/Wnt firefly luciferase reporter signal” value in experiment [4] was 1.11 ± 0.078; in experiment [5], 0.983 ± 0.17.
For `CC(C)COCC(CN(Cc1ccccc1)c1ccccc1)N1CCCC1` (stereo not given) the same measures were 1.06 ± 0.088, 1 ± 0.064, 1.02 ± 0.06, 0.901 ± 0.084 and 0.937 ± 0.085.
Taken in the same sequence, the figures for `CCCN(CCC)S(=O)(=O)c1ccc(C(=O)O)cc1` were 1.03 ± 0.054, 1.1 ± 0.078, 1.1 ± 0.078, 1.12 ± 0.21 and 1.115 ± 0.0071.
Consider `CN(C)CCC(c1ccc(Br)cc1)c1ccccn1` (stereo not given), for which the cell viability in experiment [1] is 0.931 ± 0.15; in experiment [2] it was 1.055 ± 0.0071; in experiment [3] it was 0.922 ± 0.061. For the same compound, the figures for the “TCF/Wnt firefly luciferase reporter signal” value in experiment [4] and in experiment [5] were 1.11 ± 0.11 and 1.055 ± 0.0071, respectively.
On to `CC(=O)O[C@H](CC(=O)[O-])C[N+](C)(C)C`, for which the cell viability amounted to 1.06 ± 0.05 in experiment [1], 0.958 ± 0.044 in experiment [2] and 0.956 ± 0.043 in experiment [3]. Further, the “TCF/Wnt firefly luciferase reporter signal” value in experiment [4] turned out to be 0.94 ± 0.073; in experiment [5], 0.996 ± 0.0057.
For `COC(=O)[C@@H]1OC(=O)C2OC23[C@@]1(C)CCC1[C@]2(C)C(C[C@@H](O)[C@]13C)C(C)(C)[C@H](OC(C)=O)C[C@@H]2OC(C)=O` (stereo not given in full) the same measures were 1.01 ± 0.091, 1.01 ± 0.014, 1.01 ± 0.035, 1.1 ± 0.042 and 1 ± 0.11.
For `CC(=O)C1=C(CO)C(=O)c2cccc(O)c2C1=O` [Bhimamycin E] the same measures were 1.05 ± 0.042, 1.04 ± 0.068, 0.9945 ± 0.0021, 0.983 ± 0.14 and 1.01.
For `COc1ccc2cc3[n+](cc2c1OC)CCc1cc2c(cc1-3)OCO2` the same measures were 1.04 ± 0.021, 0.984 ± 0.011, 1.02 ± 0.091, 1.1 ± 0.085 and 0.954 ± 0.053.
Consider `OCc1ccccc1O[C@@H]1O[C@H](CO)[C@@H](O)[C@H](O)[C@H]1O`, for which the cell viability in experiment [1] was found to be 0.971 ± 0.098; in experiment [2] it was 0.971 ± 0.056; in experiment [3], 0.969 ± 0.0042. Moreover, the “TCF/Wnt firefly luciferase reporter signal” value in experiment [4] stood at 0.862 ± 0.099; in experiment [5] it was 0.967 ± 0.042.
Taken in the same sequence, the figures for `N[C@H]1Cc2ccc(cc2)C(=O)[C@@H]2C[C@@H](O)CN2C1=O` [cyclo(4-hydroxyprolyl-phenylalanyl)] were 0.951 ± 0.023, 0.907 ± 0.16, 0.956 ± 0.016, 0.915 ± 0.18 and 1.03 ± 0.028.
Taken in the same sequence, the figures for `C/N=C(/NC#N)NCCSCc1csc(NC(=N)N)n1` were 1 ± 0.068, 0.975 ± 0.078, 1.01 ± 0.014, 1.12 ± 0.021 and 1.11 ± 0.064.
Taken in the same sequence, the figures for `C=C(C)[C@H]1C(=O)[C@H]2O[C@@]2(C)C(=O)[C@@H](O)[C@H](C(=C)C)CCC2=C[C@H]1OC2=O` [bipinnapterolide A] were 1.17 ± 0.071, 1.04 ± 0.092, 1.01 ± 0.033, 0.971 ± 0.042 and 0.913 ± 0.12.
With `CC(=O)Oc1cc(OC(C)=O)c2c(c1)O[C@H](c1ccc(OC(C)=O)c(OC(C)=O)c1)[C@H](OC(C)=O)C2`, the figures for the cell viability in experiment [1], in experiment [2] and in experiment [3] were 1 ± 0.055, 0.972 ± 0.15 and 1.01 ± 0.016, respectively. Further, the “TCF/Wnt firefly luciferase reporter signal” value in experiment [4] turned out to be 0.921 ± 0.044; in experiment [5], 1 ± 0.015.
Taken in the same sequence, the figures for `Nc1ccc(S(=O)(=O)O)cc1.Nc1ccc(S(=O)(=O)O)cc1.[Zn]` were 1.08 ± 0.18, 1.01 ± 0.049, 1.105 ± 0.0071, 1.03 ± 0.12 and 1.015 ± 0.0071.
For `C#C[C@]1(OC(C)=O)CC[C@H]2[C@@H]3CCC4=CC(=NO)CC[C@@H]4[C@H]3CC[C@@]21CC` (mixture of isomers) the same measures were 1 ± 0.057, 1.025 ± 0.0071, 0.98 ± 0.025, 1.055 ± 0.0071 and 0.97 ± 0.04.
Taken in the same sequence, the figures for `CC1CC(OC(=O)C(O)c2ccccc2)CC(C)(C)N1C` (stereo not given) were 1 ± 0.011, 1.05 ± 0.021, 1.02, 1.05 ± 0.028 and 1.18 ± 0.057.
Take `C[C@H]1COC2=C1C(=O)C(=O)c1c2ccc2c1CCCC2(C)C`: the cell viability in experiment [1] is 1.15 ± 0.2; in experiment [2], 1.12 ± 0.042; in experiment [3], 1.08 ± 0.014. The results for the “TCF/Wnt firefly luciferase reporter signal” value in experiment [4] and in experiment [5] were 1.05 ± 0.096 and 0.906 ± 0.12, respectively.
Taken in the same sequence, the figures for `CCC(Cc1c(I)cc(I)c(N)c1I)C(=O)O` (stereo not given) were 1.08 ± 0.057, 1.05 ± 0.035, 1.07 ± 0.028, 1.035 ± 0.0071 and 1.04 ± 0.035.
Take `N[C@@H](C=O)[C@@H](O[C@@H]1O[C@H](C(=O)O)[C@@H](O)[C@H](O)[C@H]1O)[C@@H](O)[C@H](O)CO`: the cell viability in experiment [1] was determined as 1.02; in experiment [2], 1.14 ± 0.22; in experiment [3] it was 1 ± 0.054. Further, the “TCF/Wnt firefly luciferase reporter signal” value in experiment [4] stood at 0.939 ± 0.029; in experiment [5] it was 1 ± 0.078.
For `O=C1CCc2cc(OCCCCc3nnnn3C3CCCCC3)ccc2N1` the same measures were 0.979 ± 0.03, 1.09 ± 0.028, 1.035 ± 0.0071, 1.03 ± 0.021 and 0.987 ± 0.075.
For `CC(=O)O[C@@H]1CC2C(C)(C)[C@H](O)CC[C@]2(C)C2CC[C@@]3(C)[C@H](c4ccoc4)OC(=O)C4OC43[C@@]21C` (stereo partly drawn) [alpha-DIHYDROGEDUNOL] the same measures were 1.03 ± 0.028, 1.01 ± 0.032, 1.03, 1.02 ± 0.18 and 0.954 ± 0.025.
Taken in the same sequence, the figures for `O=C1C(CC[S+]([O-])c2ccccc2)C(=O)N(c2ccccc2)N1c1ccccc1` (stereo not given) were 1.07 ± 0.028, 1.09 ± 0.064, 1.035 ± 0.0071, 0.857 ± 0.079 and 0.885 ± 0.089.
Regarding `CC(=O)OCC1=C(C(=O)O)N2C(=O)[C@@H](NC(=O)Cc3cccs3)[C@H]2SC1`, the cell viability in experiment [1] was determined as 1.05 ± 0.021; in experiment [2], 1.06 ± 0.021; in experiment [3] it was 1.03 ± 0.028. Moreover, the “TCF/Wnt firefly luciferase reporter signal” value in experiment [4] stood at 0.953 ± 0.016; in experiment [5] it was 1 ± 0.028.
For `CCCCOc1ccc(C(=O)CCN2CCCCC2)cc1` the same measures were 0.832 ± 0.12, 0.87 ± 0.033, 0.931 ± 0.045, 1.09 ± 0.23 and 1.17 ± 0.092.
Regarding `C=C1C[C@]23C[C@@]1(O)CC[C@H]2[C@@]12C=C[C@H](O)[C@@](C)(C(=O)O1)[C@H]2[C@@H]3C(=O)O`, the cell viability in experiment [1] was found to be 1.03 ± 0.014; in experiment [2], 1.08 ± 0.05; in experiment [3], 1.02 ± 0.052. The figures for the “TCF/Wnt firefly luciferase reporter signal” value in experiment [4] and in experiment [5] were 0.88 ± 0.0028 and 0.869 ± 0.14, respectively.

The record behind these values is the supplement of paper PMC6522484.
